Activity calls are given as the source filed them. The calls were made as follows: active = hit-call score of the fitted dose curve at least 0.9, where 1 is the maximum; inactive = score below 0.9.
Read-out: not listed separately
Test: CEETOX_H295R_TESTO: CeeTox H295R High-throughput Steroidogenesis Assay for Testosterone (TESTO) (AID 2283457);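 as to AC50: cells exposed to chemicals for 48 h before medium collection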
Details: actives raise or lower the signal
Summary of the method: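 Testosterone synthesis is assessed in human adrenocortical H295R cells after 48 h of chemical exposure, using HPLC-MS/MS of extracted medium. Activity is fitted in both directions against DMSO control.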

Row | SMILES | outcome | AC50
1 | CC1=C2C[C@H]3[C@@H](CC=C4C[C@@H](O)CC[C@@]43C)[C@@H]2CC[C@]12O[C@@H]1C[C@H](C)CN[C@H]1[C@H]2C | inactive | 
2 | Cc1ccccc1CO[C@@H]1C[C@@]2(C(C)C)CC[C@]1(C)O2 |  | 35 µM (active)
3 | CCC(=O)O[C@H]1CC[C@H]2[C@@H]3CCC4=CC(=O)CC[C@]4(C)[C@H]3CC[C@]12C |  | 3.77 µM (active)
4 | NS(=O)(=O)C(F)(F)C(F)(F)C(F)(F)C(F)(F)C(F)(F)C(F)(F)C(F)(F)C(F)(F)F | inactive | 
5 | O=C(NC(=O)c1c(F)cccc1F)Nc1cc(Cl)c(OC(F)(F)C(F)F)c(Cl)c1 | inactive | 
6 | c1cc2ccc3cccc4ccc(c1)c2c34 |  | 29.5 µM (active)

Read-out: growth arrest and DNA damage 45 (GADD45A), GADD45A (gene 1647)
Test: LTEA_HepaRG_GADD45A: Life Technologies and Expression Analysis (LTEA) Assay for growth arrest and DNA damage 45 (GADD45A) using HepaRG (AID 2283458)
Details: mRNA level, 48 h; actives raise or lower the signal
Summary of the method: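 GADD45A expression was measured by TaqMan qRT-PCR against three housekeeping genes (ACTB, GAPDH, POLR2A) after 48 h treatment of HepaRG cells. Eight-point half-log series up to 100 uM in 0.5% DMSO, run in duplicate.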

Row | SMILES | outcome | AC50
7 | CC1=C2C[C@H]3[C@@H](CC=C4C[C@@H](O)CC[C@@]43C)[C@@H]2CC[C@]12O[C@@H]1C[C@H](C)CN[C@H]1[C@H]2C | inactive | 
8 | CC#Cc1cc(C)nc(Nc2ccccc2)n1 | inactive | 
9 | CCC(C)(c1ccc(O)cc1)c1ccc(O)cc1 | inactive | 
10 | Cc1ccccc1CO[C@@H]1C[C@@]2(C(C)C)CC[C@]1(C)O2 | inactive | 
11 | CCC(=O)O[C@H]1CC[C@H]2[C@@H]3CCC4=CC(=O)CC[C@]4(C)[C@H]3CC[C@]12C | inactive | 
12 | Oc1ccc(Cl)cc1Cl | inactive | 
13 | CCCCCCCCCc1ccc(O)cc1 | inactive | 
14 | ClC(Cl)=C(c1ccc(Cl)cc1)c1ccc(Cl)cc1 |  | 0.0693 µM (active)
15 | O=S(=O)(O)C(F)(F)C(F)(F)C(F)(F)C(F)(F)C(F)(F)C(F)(F)F | inactive | 
16 | Cc1cc(O)ccc1Cl | inactive | 
17 | O=C(O)C(F)(F)C(F)(F)C(F)(F)C(F)(F)C(F)(F)C(F)(F)C(F)(F)C(F)(F)F |  | 74.6 µM (active)
18 | COS(=O)(=O)OC | inactive | 
19 | N#Cc1ccc(N(CC(N)=O)CC(F)(F)F)cc1C(F)(F)F | inactive | 
20 | CCC(C)(CC)c1cc(NC(=O)c2c(OC)cccc2OC)on1 | inactive | 
21 | O=C(N[C@H]1CN2CCC1CC2)c1cc2ccoc2cn1 | inactive | 
22 | C1CC2OC2CC1C1CO1 (stereo not drawn) | inactive | 

Row | SMILES | outcome | AC50
23 | O=S(=O)(O)C(F)(F)C(F)(F)C(F)(F)C(F)(F)F | inactive | 
24 | O=NN(c1ccccc1)c1ccccc1 |  | 78.8 µM (active)
25 | NS(=O)(=O)C(F)(F)C(F)(F)C(F)(F)C(F)(F)C(F)(F)C(F)(F)C(F)(F)C(F)(F)F |  | 29.1 µM (active)
26 | CC(c1ccc(O)cc1)(c1ccc(O)cc1)c1ccc(O)cc1 | inactive | 
27 | C=CC(N)=O | inactive | 
28 | Cc1cc2c3c(c1)C(c1ccccc1)=N[C@@H](NC(=O)c1ccncc1)C(=O)N3CC2 | inactive | 
29 | CN(C)CCO | inactive | 
30 | Nn1cnnc1 | inactive | 
31 | Cc1cc(-c2ccc(N)c(C)c2)ccc1N | inactive | 
32 | O=C(NC(=O)c1c(F)cccc1F)Nc1cc(Cl)c(OC(F)(F)C(F)F)c(Cl)c1 | inactive | 
33 | CN(C)c1nc(=O)n(C2CCCCC2)c(=O)n1C | inactive | 
34 | O=C(O)C(F)(F)C(F)(F)C(F)(F)C(F)(F)C(F)(F)C(F)(F)C(F)(F)C(F)(F)C(F)(F)F |  | 85.5 µM (active)
35 | c1cc2ccc3cccc4ccc(c1)c2c34 | inactive | 
36 | C=CC(=O)NCNC(=O)C=C | inactive | 
37 | Clc1ccc(C(Cl)(Cl)Cl)cc1 | inactive | 
38 | O=C(NC(=O)c1cc(F)c(F)cc1Cl)Nc1cc(F)ccc1N1CCC(C(=O)O)CC1 | inactive | 

Reference: PubChem BioAssay (EPA / NIEHS)
